From PubChem BioAssay (NCATS)
Where “and” joins values, the source holds several entries; their conditions need not be identical. Identical values can stand only once. Inconclusive results are not listed. A number with no mark means an inactive call. Calls of active or inactive are those of the source. Calls come from the whole dose curve; as a rule, active = well fitted curve in the direction sought with a large enough effect; inconclusive = small, poorly fitted or top-dose-only effect, or another doubt; inactive = no such curve, though single readings can be large; an effect the other way counts as inactive or inconclusive.

Tests used:
[1] = Viability qHTS for spleen associated tyrosine kinase inhibitor (SYKi) naive MV4-11 cells (AID 1963823); conditions: MV4-11 AML viability, CellTiter-Glo luminescence, 72 h; series mostly up to 45 µM; note: nearly all actives have a fitted effect of over 40% in size
Summary of the method: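 Luminescence from CellTiter-Glo, developed 10 min at room temperature, gave viability of MV4-11 cells never exposed to SYK inhibitor. Cells (500/well) had been incubated with compounds for 72 hr under standard culture conditions.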

[2] = Viability qHTS for spleen associated tyrosine kinase inhibitor (SYKi) drug resistant MV4-11 cells (AID 1963824); conditions: SYKi-resistant MV4-11 viability, CellTiter-Glo, 72 h; series mostly up to 45 µM; note: nearly all actives have a fitted effect of over 35% in size
Summary of the method: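 SYK-inhibitor-resistant MV4-11 AML cells were seeded at 500 per well onto compound and cultured 72 hours (37 °C, 5% CO2). CellTiter-Glo was then added, and after 10 min at room temperature, luminescence gave viability.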

[3] = Cellular viability qHTS for adrenocortical cancer (ACC) cell line SW-13 (AID 1963989); conditions: SW-13 ACC cells viability, CellTiter-Glo, 48 h; activity (max response): active compounds read low; note: nearly all actives have a fitted effect of over 65% in size;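 for activity (max response): cells grown in serum-free medium with ITS supplement; % is set by controls: 0 for no effect and ±100 for the full control effect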
Summary of the method: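 48 h treatment, SW-13 in ITS/DMEM serum-free; doses up to 46 uM; readout CellTiter-Glo luminescence; curve fit four-parameter logistic.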

[4] = Cellular viability qHTS for adrenocortical cancer (ACC) cell line NCI-H295R (AID 1963990); conditions: CellTiter-Glo ATP luminescence, 48 h; series mostly up to 46.1 µM; note: nearly all actives have a fitted effect of over 60% in size
Summary of the method: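 Compound titrations (up to 46 uM final) are applied to NCI-H295R cultures for 48 h at 37C. Viable cell number is estimated by CellTiter-Glo signal, normalised to DMSO and doxorubicin controls.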
Potency is the fitted concentration of half-maximal effect.

In the case of Cc1ccc(S(=O)(=O)Nc2cc(C(F)(F)F)ccc2C(=O)Nc2nc(-c3ccccc3)cs2)cc1, the Potency [1] is reported as 2.95 µM (active), the Potency [2] is reported as 2.95 µM (active) and the Potency [3] is reported as 2.24 µM (active). The Potency [4] was 2.51 µM (active).

With Cc1ccc2cc(-c3c(C)ccc(C(=O)c4c(-c5ccccc5)n(C)n(-c5ccccc5)c4=O)c3N)ccc2n1 the Potency [1] was 4.61 µM (active), the Potency [2] was 9.34 µM (active) and the activity (max response) [3] was -12.9%. The Potency [4] was “inactive”.

In the case of [2H]C([2H])([2H])C(O)([C@@H](C)/C=C/[C@@H](C)[C@H]1CC[C@H]2/C(=C/C=C3C[C@@H](O)C[C@H](O)C3)CCC[C@]12C)C([2H])([2H])[2H], the Potency [1] is reported as 0.0105 µM (active), the Potency [2] is reported as 0.468 µM (active) and the activity (max response) [3] is reported as -26.6%. The Potency [4] was “inactive”.

For FC(F)(F)c1ccc(Nc2nc(-c3c(C(F)(F)F)nc4ccccn34)cs2)cc1, the Potency [1] was 0.184 µM (active), the Potency [2] was 0.13 µM (active) and the Potency [3] was 0.282 µM (active). The Potency [4] was 0.316 µM (active).

For O=C1OC(COc2ccccc2[N+](=O)[O-])CC1Cc1ccccc1 (centres undefined), the Potency [1] was “inactive”, the Potency [2] was 13.2 µM (active) and the Potency [4] was “inactive”.

For CC(C)[C@H]1C(=O)N[C@@H](CCCN=C(N)N)C(=O)NCC(=O)N[C@@H](CC(=O)O)C(=O)N[C@H](Cc2ccccc2)C(=O)N1C, the Potency [1] was “inactive”, the Potency [2] was “inactive” and the Potency [4] was “inactive”.

With CC(C)NCCCC1(C(N)=O)c2ccccc2-c2ccccc21 the Potency [1] was “inactive”, the Potency [2] was “inactive” and the Potency [4] was “inactive”.

For CN1CCCC(CC2c3ccccc3Sc3ccccc32)C1 (centres undefined), the Potency [1] was 18.8 µM (active), the Potency [2] was 16.8 µM (active) and the Potency [4] was 18.4 µM (active).

For O=C(O)Cn1cnnn1, the Potency [1] was “inactive”, the Potency [2] was “inactive” and the Potency [4] was “inactive”.

For CCCCOc1ccc(C(=O)CCN2CCCCC2)cc1, the Potency [1] was 21.1 µM (active), the Potency [2] was 16.8 µM (active) and the Potency [4] was 8.2 µM (active).

In the case of CCN(CC)CCNC(=O)c1c(C)[nH]c(/C=C2/C(=O)Nc3ccc(-c4csc(-c5ccccc5)n4)cc32)c1C, the Potency [1] is reported as 0.468 µM (active), the Potency [2] is reported as 1.32 µM (active) and the Potency [4] is reported as 3.55 µM (active).

For CNCCC(Oc1ccccc1OC)c1ccccc1 (centres undefined), the Potency [1] was “inactive”, the Potency [2] was “inactive” and the Potency [4] was “inactive”.

For CCC[C@H](NC(=O)/C(C#N)=C/c1cccc(Br)n1)c1ccccc1, the Potency [1] was 2.09 µM (active), the Potency [2] was 2.35 µM (active) and the Potency [4] was 12.6 µM (active).

For Cn1ncc2cc(-c3cnc(N)c(Cl)c3N3CCC4(CCNC4=O)CC3)ccc21, the Potency [1] was 2.31 µM (active) and 1.48 µM (active), the Potency [2] was 2.59 µM (active) and 2.95 µM (active) and the Potency [4] was “inactive”.

With O=c1[nH]sc2cc(Cl)ccc12 the Potency [1] was “inactive”, the Potency [2] was “inactive” and the Potency [4] was 3.26 µM (active).
